Values joined by “and” are separate entries in the source; they are usually repeats but may differ in a detail not shown here. Equal entries are not always repeated. Results filed as inconclusive are left out. The source holds several records for some structures; these can differ, active in one and inactive in another. Active and inactive are the calls of the source. Unless noted, the call rests on the fitted dose curve; in most records, active means well fitted curve in the direction sought with a large enough effect in the repeat runs; inconclusive means weak or mixed curves; inactive means no such curve, though single readings can be large; an effect the other way counts as inactive or inconclusive.

This is an account of results in PubChem BioAssay (Tox21).

Test [1] in a line: qHTS assay to identify small molecule agonists of the vitamin D receptor (VDR) signaling pathway - cell viability counter screen (AID 743224). Further: nearly all actives have a fitted effect of over 50% in size. Further: potency means the concentration at half of the fitted maximal effect. In short, it runs like this: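 Counter screen run in the same wells as the VDR-bla reporter assay: CellTiter-Glo luminescence, 30 min at room temperature, after 16 h compound treatment at 37C of cells pre-plated for 4 h.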
(Quantitative high-throughput screening tests each substance at several concentrations.)

Test [2] in a line: qHTS assay to identify small molecule antagonists of the vitamin D receptor (VDR) signaling pathway - cell viability counter screen (AID 743225). Further: nearly all actives have a fitted effect of over 50% in size. The method, boiled down: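 Read-out: CellTiter-Glo luminescence measured 30 min after reagent addition at room temperature. Cells were VDR-bla HEK 293T exposed 16 h at 37C, 5% CO2, to compound with 3 nM final calcitriol agonist.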
A short description of test [3]: qHTS assay to identify small molecule agonists of the NFkB signaling pathway - cell viability counter screen (AID 1159515; calls by dose curve; further: series mostly up to about 61 µM; nearly all actives have a fitted effect of over 55% in size). The method, boiled down:
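Read by CellTiter-Glo luminescence (30 min, room temperature) in the wells also used for the beta-lactamase FRET read. ME-180 NFkB-bla cells at 2,000 per well were plated overnight, then exposed to compound for 5 hr at 37 C.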

Test [4] is described as follows: qHTS assay to identify small molecule agonists of the endoplasmic reticulum stress response signaling pathway (AID 1159516; active means well fitted activation curve with a large enough effect in the signal ratio in the repeat runs, not every such curve was filed as active; the % refers to the signal ratio). In short, it runs like this:
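Ratiometric FRET readout (405 nm excitation; 460 and 530 nm emission) of a beta-lactamase gene driven by the ER stress response element, after 2 hr substrate loading. HeLa ESRE-bla cells were seeded overnight and treated with compounds for only 5 hr at 37 C.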

A short description of test [5]: qHTS assay to identify small molecule agonists of the endoplasmic reticulum stress response signaling pathway - cell viability counter screen (AID 1159517; calls by dose curve; further: series mostly up to about 61 µM; nearly all actives have a fitted effect of over 50% in size). The method, boiled down:
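After overnight attachment, ESRE-bla HeLa cells were treated with Tox21 library compounds for 5 hr. CellTiter-Glo luminescence, read 30 min post-addition at room temperature, reported viability.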

The nature of test [6]: qHTS assay to identify small molecule antagonists of the retinoid-related orphan receptor gamma (ROR-gamma) signaling pathway - cell viability counter screen (AID 1159520). Further: nearly all actives have a fitted effect of over 50% in size. The method, boiled down:
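Cytotoxicity was read from cellular ATP (CellTiter-Glo luminescence) after 16 hr at 37 C with 1 uM doxycycline induction. The inducer was added 2 hr after compound transfer to Tet-on ROR gamma CHO cells.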

The target of test [7] is Nuclear receptor ROR-gamma (Homo sapiens) (UniProt P51449). Kind of test: qHTS assay to identify small molecule antagonists of the retinoid-related orphan receptor gamma (ROR-gamma) signaling pathway (AID 1159521; further: nearly all actives have a fitted effect of over 50% in size; further: potency means the concentration at half of the fitted maximal effect). The method, boiled down:
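CHO Tet-on RORγ, RORE-luc reporter. Cpd 2 h pre-incubation, then dox hyclate 1 uM final, 16 h, 37 C/5% CO2. ONE-Glo luminescence; decrease = antagonist.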

Test [8] can be described thus: qHTS assay to identify small molecule agonists of the AP-1 signaling pathway - cell viability counter screen (AID 1159525; calls by dose curve; further: nearly all actives have a fitted effect of over 55% in size). In short, it runs like this:
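Intracellular ATP by Cell Titer Glo luminescence (30 min, RT) in the same ME-180 AP-1-bla wells after the 5 h compound exposure at 37 °C. Normalised to tetra n-octyl ammonium bromide and DMSO controls.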

Test [9] can be described thus: qHTS assay to identify small molecule agonists of the AP-1 signaling pathway (AID 1159526; calls by dose curve).
The nature of test [10]: qHTS assay to identify small molecule agonists of the RXR signaling pathway - cell viability counter screen (AID 1159529). Further: nearly all actives have a fitted effect of over 50% in size. Further: potency means the concentration at half of the fitted maximal effect. In short, it runs like this:
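HEK 293T RXRa-bla cells, 2% CS-FBS; 5 h settle; cpd 16 h 37 C, 5% CO2; CellTiter-Glo 30 min RT, luminescence. Tetraoctyl ammonium bromide as positive control.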

A short description of test [11]: qHTS assay to identify small molecule antagonists of the retinoid acid receptor (RAR) signaling pathway - cell viability counter screen (AID 1159551). Further: nearly all actives have a fitted effect of over 35% in size. In short, it runs like this:
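Cytotoxicity counter screen: ATP content quantified by CellTiter-Glo luminescence in C3RL4 cells treated 6 hr at 37 C with compound and retinol (1 uM final). Cells plated at 1,000/well and cultured overnight before dosing.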

Test [12] deals with Retinoic acid receptor RXR-alpha (Homo sapiens) (UniProt P19793). As to the kind of experiment: qHTS assay to identify small molecule agonists of the RXR signaling pathway (AID 1159527; calls by dose curve; further: nearly all actives have a fitted effect of over 35% in size; further: potency means the concentration at half of the fitted maximal effect). The method, boiled down:
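Read-out: beta-lactamase FRET ratio (405 nm excitation, 460 and 530 nm emission) after 2 hr substrate loading at room temperature. Cells were RXR-alpha-UAS-bla HEK 293T treated with compounds for 16 hr in 2% charcoal-stripped FBS medium.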

Test [13] can be described thus: qHTS assay to identify small molecule antagonists of the retinoic acid receptor (RAR) signaling pathway (AID 1159552; further: nearly all actives have a fitted effect of over 50% in size; further: potency means the concentration at half of the fitted maximal effect). In short, it runs like this:
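Cells of the C3RL4 line were seeded, incubated overnight, then dosed with compounds in DMSO followed immediately by retinol (1 uM final). Six hours later luciferase detection reagent went in; signal was measured after 30 min at RT.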

A short description of test [14]: qHTS assay to identify small molecule agonists of the retinoic acid receptor (RAR) signaling pathway (AID 1159553). The method, boiled down:
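Luminescence was measured 30 min after luciferase reagent addition at room temperature. Before that, C3RL4 reporter cells (1,000 per well, plated overnight) were treated with compound for 6 hr at 37 C and 5% CO2.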

A short description of test [15]: qHTS assay to identify small molecule antagonists of the estrogen related receptor (ERR) signaling pathway - cell viability counter screen (AID 1224818).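 Further: series mostly up to about 46 µM; viability measured after 17.5 h of compound exposure.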 In short, it runs like this:
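Cytotoxicity counter screen: fluorescence from CellTiter-Fluor, added after 17.5 h compound exposure at 37 C and read 30 min later. ERR cell line seeded at 2,000 cells/well, preincubated 6 h before dosing.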

A short description of test [16]: qHTS assay to identify small molecule antagonists of the estrogen related receptor signaling pathway with the pleiotropic PPARgamma coactivator (PGC) cell viability counter screen (AID 1224822; further: series mostly up to about 46 µM). The method, boiled down:
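Viability counter-screen read by fluorescence intensity after 30 min with CellTiter-Fluor at 37 C; PGC/ERR reporter cells were exposed to compounds for 17.5 h at 37 C following a 6 h preincubation.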

Chain of Retinoic acid receptor RXR-alpha (Homo sapiens) (P19793 whole entry, looked up): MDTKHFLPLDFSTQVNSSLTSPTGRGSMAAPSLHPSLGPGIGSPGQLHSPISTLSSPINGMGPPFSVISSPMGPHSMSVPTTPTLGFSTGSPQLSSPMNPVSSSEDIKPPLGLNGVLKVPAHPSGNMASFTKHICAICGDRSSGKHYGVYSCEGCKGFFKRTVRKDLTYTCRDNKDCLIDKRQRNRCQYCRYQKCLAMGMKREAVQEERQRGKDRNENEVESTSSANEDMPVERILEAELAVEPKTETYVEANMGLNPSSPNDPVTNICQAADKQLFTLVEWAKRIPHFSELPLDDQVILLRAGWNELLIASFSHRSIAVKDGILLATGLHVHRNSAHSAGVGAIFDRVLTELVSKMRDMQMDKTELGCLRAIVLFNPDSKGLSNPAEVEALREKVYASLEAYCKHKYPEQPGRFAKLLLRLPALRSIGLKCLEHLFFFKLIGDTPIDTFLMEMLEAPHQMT

Turning to `CCCCCC[n+]1ccccc1`, the Potency is 39.3 µM (active) and 49.3 µM (active) and inactive in test [1]; 55.5 µM (active) and 49.3 µM (active) and inactive in test [10]. For the same compound, the Potency result in test [2], in test [3], in test [5], in [6], in test [7] and in [8] was “inactive” throughout. The Potency entry in [9] and in test [11] was “inactive” each time. Also, the outcome in [4] was inactive.
With `O=C(O)c1nc(Cl)ccc1Cl`, the Potency entry in test [1], in test [2], in test [3], in test [5], in test [6] and in test [7] was “inactive” each time. In addition, the Potency entry in test [8], in [9], in [10] and in [11] was “inactive” each time. For the same compound, the result in test [4] was inactive.
As to `O=C(O)C(Cl)(Cl)Cl`, the Potency entry in test [1], in test [2], in test [3], in [5], in test [6] and in [7] was “inactive” each time. In addition, the Potency entry in [8], in test [9], in test [12], in [10], in test [11] and in test [13] was “inactive” throughout. In test [14], the Potency result is “inactive”. In addition, the outcome in test [4] was inactive.
For `CCCC[n+]1ccccc1`, the Potency entry in test [1], in test [2], in test [3], in test [5], in test [6] and in [7] was “inactive” throughout. Also, the Potency result in [8], in test [9], in [10], in test [11] and in [14] was “inactive” throughout. For the same compound, the compound was called inactive in test [4].
Take `CC[N+](CC)(CC)CC`: the Potency entry in [1], in test [2], in test [3], in test [5], in [6] and in test [7] was “inactive” throughout. The Potency result in test [8], in test [9], in test [10], in [11], in test [14] and in [16] was “inactive” throughout. The compound was called inactive in test [4] and in test [15].
Turning to `COP(=O)(OC)OC=C(Cl)Cl`, the Potency result in [1], in [2], in [3], in test [5], in test [6] and in [7] was “inactive” throughout. The Potency entry in test [8], in test [9], in [12], in [10] and in [11] was “inactive” throughout. Further, the call in [4] was inactive.
Take `CCNc1nc(Cl)nc(NCC)n1`: the Potency result in test [1], in test [2], in test [3], in test [5], in [6] and in test [8] was “inactive” each time. Also, the Potency entry in test [9], in [10], in test [11], in [13] and in test [14] was “inactive” in each case. Besides, the call in test [4] was inactive. In addition, the Potency in test [7] is 48.8 µM (active) and inactive; in test [12], “inactive and 12.2 µM (active)”.
`C[C@]12CCC(=O)C=C1CC[C@@H]1[C@@H]2CC[C@]2(C)C(=O)CC[C@@H]12`: the Potency entry in test [1], in test [2], in test [3], in test [5], in test [6] and in test [8] was “inactive” each time. In addition, the Potency entry in [9], in test [12], in test [10], in [11] and in [14] was “inactive” in each case. In test [4], the compound was classed as inactive. Also, the Potency is 23.9 µM (active) and inactive in test [7]; 47.7 µM (active) and inactive in [13].
On to `Nc1ccc(-c2ccc(N)cc2)cc1`, for which the Potency entry in [1], in test [2], in test [3], in test [5], in [6] and in test [7] was “inactive” in each case. Also, the Potency entry in test [8], in [9], in test [12], in test [10], in [11] and in test [13] was “inactive” each time. In addition, the Potency result in test [14] is “inactive”. Further, the call in test [4] was inactive.
